Reference: PubChem BioAssay (NCI)
“And” between values parts separate entries of the source, which are not always exact repeats. Equal values may be shown once. The panel holds about 83,000 compounds, 20% with a hit somewhere; the sample as a whole holds those more often.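 Assay: single dose, 48 h. Readout: percent growth (0 = no net growth; negative = cell death). Active: <10.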 The source made the active and inactive calls.

Legend:
Experiment in all cases: NCI-60 one-dose screen, 48 h (100 = growth as untreated, 0 = no growth, -100 = all killed)
Conditions in all cases: 10 µM unless noted
HCT-15 colon = system: HCT-15 colon
HT29 colon = system: HT29 colon
SNB-75 CNS = system: SNB-75 CNS
SNB-19 CNS = system: SNB-19 CNS
U251 CNS = system: U251 CNS
PC-3 prostate = system: PC-3 prostate
SK-MEL-5 melanoma = system: SK-MEL-5 melanoma
UACC-62 melanoma = system: UACC-62 melanoma
LOX IMVI melanoma = system: LOX IMVI melanoma
SK-MEL-28 melanoma = system: SK-MEL-28 melanoma

Measured: growth

CCC(=O)C(CC(C)N1CCCCCC1)(c1ccccc1)c1ccccc1 (stereo not drawn)
inactive: HCT-15 colon 87.2% | HT29 colon 67.1% | SNB-75 CNS 115% | SNB-19 CNS 95.2% | U251 CNS 100% | PC-3 prostate 89.2% | SK-MEL-5 melanoma 98.2% | UACC-62 melanoma 94.4% | LOX IMVI melanoma 103% | SK-MEL-28 melanoma 94.7%

Cc1ccc(P(=O)(O)O)cc1
inactive: HCT-15 colon 107% | HT29 colon 109% | SNB-75 CNS 107% | SNB-19 CNS 97.9% | U251 CNS 101% | PC-3 prostate 107% | SK-MEL-5 melanoma 107% | UACC-62 melanoma 98.6% | LOX IMVI melanoma 104% | SK-MEL-28 melanoma 112%

CN(C)C(=S)SSC(=S)N(C)C
inactive: HCT-15 colon 93.9% and 113% | HT29 colon 61.1% and 92.2% | SNB-75 CNS 109% and 104% | SNB-19 CNS 98.7% and 98.8% | U251 CNS 81.2% and 75.7% | PC-3 prostate 75.5% and 91.1% | SK-MEL-5 melanoma 82% | UACC-62 melanoma 97.4% and 96.2% | LOX IMVI melanoma 104% and 108% | SK-MEL-28 melanoma 116% and 114%

CC/C(Cc1ccccc1)=C(\c1ccc(OCCN2CCCC2)cc1)c1ccc(OC(=O)NCc2ccccc2)cc1
inactive: SNB-75 CNS 57.7% | SNB-19 CNS 54.9% | U251 CNS 12.5% | PC-3 prostate 47.8% | SK-MEL-5 melanoma 19.3% | LOX IMVI melanoma 49.3%
active: HCT-15 colon -11.5% | HT29 colon -42.1% | UACC-62 melanoma -45.4% | SK-MEL-28 melanoma -60.3%

CCCCS(=O)(=O)Cl
inactive: HCT-15 colon 108% | HT29 colon 113% | SNB-75 CNS 93.5% | SNB-19 CNS 110% | U251 CNS 105% | PC-3 prostate 89.6% | SK-MEL-5 melanoma 98.2% | UACC-62 melanoma 106% | LOX IMVI melanoma 99.9% | SK-MEL-28 melanoma 107%

c1ccc(CCN2CCCCC2)nc1
inactive: HCT-15 colon 74.1% | HT29 colon 95.8% | SNB-75 CNS 78.8% | SNB-19 CNS 109% | U251 CNS 107% | PC-3 prostate 84.8% | SK-MEL-5 melanoma 115% | UACC-62 melanoma 97.9% | LOX IMVI melanoma 107% | SK-MEL-28 melanoma 104%

O=P1(N(CCCl)CCCl)NCCCO1 (stereo not drawn)
inactive: HCT-15 colon 106% | HT29 colon 102% | SNB-75 CNS 102% | SNB-19 CNS 102% | U251 CNS 96.8% | PC-3 prostate 106% | SK-MEL-5 melanoma 103% | UACC-62 melanoma 94.4% | LOX IMVI melanoma 104% | SK-MEL-28 melanoma 114%

C=CC1CN2CCC1CC2C(O)c1ccnc2ccccc12 (stereo not drawn)
inactive: HCT-15 colon 116% | HT29 colon 115% | SNB-75 CNS 124% | SNB-19 CNS 124% | U251 CNS 115% | PC-3 prostate 55.8% | SK-MEL-5 melanoma 104% | UACC-62 melanoma 113% | LOX IMVI melanoma 117% | SK-MEL-28 melanoma 133%

O=CC1(c2ccccc2)CCN(Cc2ccccc2)CC1
inactive: HCT-15 colon 103% | HT29 colon 107% | SNB-75 CNS 102% | SNB-19 CNS 109% | U251 CNS 101% | PC-3 prostate 98.1% | SK-MEL-5 melanoma 110% | UACC-62 melanoma 105% | LOX IMVI melanoma 82.8% | SK-MEL-28 melanoma 112%

c1ccc2c(c1)O[As](O[As]1Oc3ccccc3O1)O2
inactive: HCT-15 colon 29.9% | HT29 colon 24.8% | SNB-19 CNS 82.9% | PC-3 prostate 36.9% | SK-MEL-5 melanoma 20.7% | UACC-62 melanoma 43.8% | LOX IMVI melanoma 30.9% | SK-MEL-28 melanoma 44.4%
active: SNB-75 CNS 1.6% | U251 CNS 1.07%

CCC(=O)C(CC(C)[N+](C)(C)C)(c1ccccc1)c1ccccc1 (stereo not drawn)
inactive: HCT-15 colon 97.6% | HT29 colon 108% | SNB-75 CNS 93.8% | SNB-19 CNS 96.8% | U251 CNS 97.9% | PC-3 prostate 103% | SK-MEL-5 melanoma 97.2% | UACC-62 melanoma 101% | LOX IMVI melanoma 96.7% | SK-MEL-28 melanoma 106%

C(=NC1CCCCC1)=NC1CCCCC1
inactive: HCT-15 colon 108% | HT29 colon 101% and 91.9% | SNB-75 CNS 87.5% and 79.6% | SNB-19 CNS 103% and 83.9% | U251 CNS 117% | PC-3 prostate 97.5% and 48.6% | SK-MEL-5 melanoma 103% and 61.4% | UACC-62 melanoma 104% and 87.6% | LOX IMVI melanoma 109% | SK-MEL-28 melanoma 97.2% and 94.9%

O=C(CCCN1CCC2(CC1)C(=O)NCN2c1ccccc1)c1ccc(F)cc1
inactive: HCT-15 colon 100% and 78.4% | HT29 colon 60.8% and 21.9% | SNB-75 CNS 109% and 105% | SNB-19 CNS 98.1% and 66.6% | U251 CNS 98.6% and 78.7% | PC-3 prostate 106% and 77.6% | UACC-62 melanoma 102% and 65% | LOX IMVI melanoma 103% and 67.8% | SK-MEL-28 melanoma 114% and 120%
56.9% (inactive) and -23.1% (active): SK-MEL-5 melanoma

CC[C@H](CC[C@@H](C)[C@H]1CC[C@H]2[C@@H]3CC[C@H]4C[C@]5(CC[C@]4(C)[C@H]3CC[C@]12C)OO[C@](C)(C(F)(F)F)O5)C(C)C
inactive: HCT-15 colon 97% | HT29 colon 102% | SNB-75 CNS 66.7% | SNB-19 CNS 90.4% | U251 CNS 100% | PC-3 prostate 94.2% | SK-MEL-5 melanoma 99.4% | UACC-62 melanoma 83.2% | LOX IMVI melanoma 92.9% | SK-MEL-28 melanoma 89.9%

CC1(C)N(Nc2ccccc2)C(=O)C2CCCN21 (stereo not drawn)
active: PC-3 prostate 9.48% | LOX IMVI melanoma 6.21%
inactive: HCT-15 colon 44.5% | HT29 colon 65.7% | SNB-75 CNS 50.7% | SNB-19 CNS 95.4% | U251 CNS 85.2% | SK-MEL-5 melanoma 97.5% | UACC-62 melanoma 21.7% | SK-MEL-28 melanoma 79%

CO[C@@H]([CH2][Hg][O]C(=O)c1ccccc1)[C@@H]([CH2][Hg][O]C(=O)c1ccccc1)OC
active: HCT-15 colon -93.1%
inactive: HT29 colon 95.7% | SNB-75 CNS 85.6% | SNB-19 CNS 96.5% | U251 CNS 93.3% | PC-3 prostate 88.7% | SK-MEL-5 melanoma 86.5% | UACC-62 melanoma 95.2% | LOX IMVI melanoma 36% | SK-MEL-28 melanoma 112%

O=C(NC(Cl)=C(Cl)Cl)P(=O)(c1ccccc1)c1ccccc1
inactive: HCT-15 colon 105% | HT29 colon 112% | SNB-75 CNS 92.3% | SNB-19 CNS 96.1% | U251 CNS 95.5% | PC-3 prostate 103% | SK-MEL-5 melanoma 98.5% | UACC-62 melanoma 102% | LOX IMVI melanoma 101% | SK-MEL-28 melanoma 99.6%

O=C1NC(=O)C(=C/C=C/c2ccccc2)C(=O)N1
active: HCT-15 colon 8.86% | HT29 colon -71.6% | U251 CNS 7.65% | UACC-62 melanoma -11.9% | LOX IMVI melanoma -64.4% | SK-MEL-28 melanoma -34.7%
inactive: SNB-75 CNS 24.3% | SNB-19 CNS 53.8% | PC-3 prostate 27.7% | SK-MEL-5 melanoma 80.9%

CCOP(=O)(NC)OCC
inactive: HCT-15 colon 112% | HT29 colon 109% | SNB-75 CNS 103% | SNB-19 CNS 102% | U251 CNS 107% | PC-3 prostate 85.4% | SK-MEL-5 melanoma 100% | UACC-62 melanoma 108% | LOX IMVI melanoma 102% | SK-MEL-28 melanoma 104%

C[C@]12CC[C@@H](OC(=O)N(CCCl)N=O)C[C@@H]1CC[C@@H]1[C@@H]2CC[C@]2(C)C(=O)CC[C@@H]12
inactive: HCT-15 colon 72.8% | HT29 colon 57.9% | SNB-75 CNS 63.4% | SNB-19 CNS 37.5% | U251 CNS 34.5% | PC-3 prostate 45.6% | SK-MEL-5 melanoma 56.8% | UACC-62 melanoma 30.4% | LOX IMVI melanoma 46.4% | SK-MEL-28 melanoma 99.4%

C[C@]12CCc3sc(Nc4ccc(F)cc4)nc3C1=CC[C@@H]1[C@@H]2CC[C@]2(C)C(=O)CC[C@@H]12
inactive: HCT-15 colon 32.2% | HT29 colon 35.5% | SNB-75 CNS 66.7% | SNB-19 CNS 67.4% | U251 CNS 47.2% | PC-3 prostate 64.3% | SK-MEL-5 melanoma 71.3% | UACC-62 melanoma 69.6% | LOX IMVI melanoma 56.6% | SK-MEL-28 melanoma 46.5%

C[C@]12CCC3[C@@H](C[C@@H]4SC(Nc5ccccc5)=N[C@@]45CC(=O)CC[C@]35C)[C@@H]1CCC2=O (stereo partly drawn)
active: HCT-15 colon 1.93% | HT29 colon -55.6% | U251 CNS -82.4% | PC-3 prostate -16.1% | UACC-62 melanoma -1.09% | LOX IMVI melanoma -58.1% | SK-MEL-28 melanoma 1.73%
inactive: SNB-75 CNS 41.5% | SNB-19 CNS 21.9% | SK-MEL-5 melanoma 26.3%

O=C(O)C(O)c1ccc(Cl)cc1 (stereo not drawn)
inactive: HCT-15 colon 102% | HT29 colon 116% and 104% | SNB-75 CNS 100% and 112% | SNB-19 CNS 106% and 108% | U251 CNS 106% and 100% | PC-3 prostate 92.7% and 103% | SK-MEL-5 melanoma 81.4% and 106% | UACC-62 melanoma 103% and 106% | LOX IMVI melanoma 101% and 106% | SK-MEL-28 melanoma 106% and 109%

CC/C(=C(\c1ccc(OCCN2CCOCC2)cc1)c1ccc(OC(=O)Cc2ccccc2)cc1)c1ccc(Cl)cc1
inactive: HCT-15 colon 112% | HT29 colon 95.1% | SNB-75 CNS 114% | SNB-19 CNS 99.6% | U251 CNS 103% | PC-3 prostate 95.3% | SK-MEL-5 melanoma 107% | LOX IMVI melanoma 99% | SK-MEL-28 melanoma 101%

CN(C)c1ccc(C=C2C(=O)NC(=O)NC2=O)cc1
inactive: HCT-15 colon 102% | HT29 colon 113% | SNB-75 CNS 92% | SNB-19 CNS 99.6% | U251 CNS 97% | PC-3 prostate 105% | SK-MEL-5 melanoma 94.4% | LOX IMVI melanoma 85.8% | SK-MEL-28 melanoma 92.5%
